Common to all, as to format: functional
The target in assay [1] is Solute carrier family 2, facilitated glucose transporter member 1 (Homo sapiens) (UniProt P11166). Description: ST_JUDE_LEISH: Cytotoxicity at 2uM final concentration against transgenic Leishmania Mexicana promastigotes LmGLUT1 that are glucose transport deficient and complemented with the human glucose transporter GLUT1. Activity is measured by DNA content using SYBR green in vitro.

Assay [2] has as its target Hexose transporter 1 (Plasmodium falciparum) (UniProt O97467). Description: ST_JUDE_LEISH: Cytotoxicity at 2uM final concentration against transgenic Leishmania Mexicana promastigotes LmPfHT that are glucose transport deficient and complemented with the Plasmodium falciparum hexose transporter. Activity is measured by DNA content using SYBR green in vitro.
Assay [3] addresses Glucose transporter (Leishmania mexicana) (UniProt O61059). In words: ST_JUDE_LEISH: Cytotoxicity at 2uM final concentration against transgenic Leishmania Mexicana promastigotes LmGT2 that are glucose transport deficient and complemented with the L. Mexicana glucose transporter 2. Activity is measured by DNA content using SYBR green in vitro.

Chain of Solute carrier family 2, facilitated glucose transporter member 1 (Homo sapiens) (P11166 whole entry): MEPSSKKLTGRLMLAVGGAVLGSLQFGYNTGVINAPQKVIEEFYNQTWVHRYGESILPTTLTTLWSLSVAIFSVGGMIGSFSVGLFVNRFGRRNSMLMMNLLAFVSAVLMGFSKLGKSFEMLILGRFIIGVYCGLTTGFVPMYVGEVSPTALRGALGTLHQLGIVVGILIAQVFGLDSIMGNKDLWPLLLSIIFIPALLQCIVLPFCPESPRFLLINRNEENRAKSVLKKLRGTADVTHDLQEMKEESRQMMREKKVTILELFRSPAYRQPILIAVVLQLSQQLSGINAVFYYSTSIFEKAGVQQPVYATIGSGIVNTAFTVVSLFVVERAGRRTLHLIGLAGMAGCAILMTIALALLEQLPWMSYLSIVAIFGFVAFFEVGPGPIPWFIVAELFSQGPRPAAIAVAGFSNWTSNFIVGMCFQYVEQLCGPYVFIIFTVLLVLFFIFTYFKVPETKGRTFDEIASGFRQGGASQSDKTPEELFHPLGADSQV

As for `O=C(NC1CCC(N2CCC(Cc3ccc(F)cc3)CC2)CC1)c1cc2ccccc2[nH]1` (configuration not stated), the figures for the inhibition in assay [1], in assay [2] and in assay [3] were 0.56%, 0.08% and 0.47%, respectively.
The corresponding values for `COC(=O)c1ccc(N2CCN(CCCCNC(=O)c3ccc(NC(=O)c4ccc(Cl)cc4)cc3)CC2)c(OC)c1` are 0.45%, 1.46% and 1.51%.
For the compound `COc1cc2nc(N3CCC(CNCc4ccc(-c5ccc(C(F)(F)F)cc5)cc4)CC3)nc(N)c2cc1OC`, the inhibition (commonly the change of the read-out against control, counted positive when it falls) in assay [1] came out at 106%; in assay [2] it was 107%; in assay [3] it was 110%.
The like results for `CC(C)C(=O)NC(c1ccc(Cl)cc1)c1ccc2cccnc2c1O` (configuration not stated) were, in that order, 3.14%, 5.18% and 2.63%.
`COc1ccc(NC(=O)NC2CCN(CCCOc3ccnc4cc(Cl)ccc34)C2)cc1OC` (configuration not stated): the inhibition in assay [1] is -0.88%; in assay [2] it was -0.13%; in assay [3], -0.69%.
The like results for `CC(C)(C)c1cc(C(=O)N2CCN(c3ccc(C(F)(F)F)cn3)CC2)n(Cc2ccc(F)cc2)n1` were, in that order, -1.9%, -3.19% and -1.88%.
Turning to `COc1cccc(Nc2nccc(NCC(O)c3ccc(C(F)(F)F)cc3)n2)c1` (configuration not stated), the inhibition was found to be 7.45% in assay [1], 8.55% in assay [2] and 2.75% in assay [3].
The like results for `Cc1cc(Nc2nc(NCc3cccnc3)nc3ccccc23)n[nH]1` were, in that order, 8.58%, 10.4% and 10%.
The corresponding values for `O=C(NCCCCN1CCC(c2ccc3c(c2OCCO)CCCC3)CC1)c1sc(-c2ccc(C(F)(F)F)cc2)nc1CO` are 3.31%, 2.17% and 3.21%.
The corresponding values for `CCCCOC(=O)C1=C(C)NC2=C(C(=O)CCC2)C1c1ccc(OC)c(Br)c1` (configuration not stated) are 0.77%, -0.81% and -1.96%.
As for `O=S(=O)(Nc1ccc(-c2ccc(CN3CCCC3)cc2)cc1)c1cccc2cccnc12`, the inhibition stood at 78% in assay [1], 85.2% in assay [2] and 71.7% in assay [3].
The corresponding values for `O=C(O)CCSc1ncnc2[nH]cnc12` are -2.53%, -2.15% and -2.15%.
With `O=C(NCCCCN1CCC(c2ccc3c(c2OCCO)CCCC3)CC1)c1ccc(-c2ccc(C(F)(F)F)cc2)cc1`, the values for the inhibition in assay [1], in assay [2] and in assay [3] were -0.75%, 0.12% and 5.23%, respectively.
The corresponding values for `c1ccc(Oc2ccc(Nc3ccnc4cc(-c5ccc(CN6CCOCC6)o5)ccc34)cc2)nc1` are -1.57%, -1.03% and -0.13%.
Regarding `Cc1cccc(OCC(=O)Nc2cccc(NC(=O)COc3cccc(C)c3)n2)c1`, the inhibition was found to be 0.99% in assay [1], 1.55% in assay [2] and 1.64% in assay [3].
As to `COC(=O)c1cccc(CNCc2cccc(-c3ccc(-c4nc5cc(C(F)(F)F)ccc5[nH]4)cc3)c2)c1`, the inhibition in assay [1] was determined as 2.29%; in assay [2], 3.53%; in assay [3], 2.66%.
Take `COc1cc(Nc2nccc(N3CCC(NC(=O)Nc4cc(C)ccc4C)C3)n2)cc(OC)c1OC` (configuration not stated): the values for the inhibition in assay [1], in assay [2] and in assay [3] were 1.64%, 1.62% and 2.46%, respectively.
The like results for `COc1ccc(Cc2cccc(C(C(=O)NCc3cc(Cl)cc(Cl)c3)N3CCN(C)CC3)c2)cc1` (configuration not stated) were, in that order, -1.02%, -1.26% and 0.4%.
The corresponding values for `Nc1nc(F)nc2nc[nH]c12` are 29.6%, 29.2% and 22%.
`Cc1nc(N)nc(N)c1-c1ccc(Cl)c(Cl)c1`: the inhibition is 6.9% in assay [1], 5.53% in assay [2] and 5.34% in assay [3].
The corresponding values for `Cn1nccc1C(=O)NCCNCc1ccc(-c2ccc(-c3nc4cc(C(F)(F)F)ccc4[nH]3)s2)cc1` are 0.47%, -0.52% and 0.87%.
Consider `O=C(NCCCCCN1CCC(c2c[nH]c3ccccc23)CC1)Nc1cccc(I)c1`, for which the inhibition in assay [1] was 14.6%; in assay [2], 12.6%; in assay [3] it was 5.88%.
As for `CCCCCCN1CCC(NCc2cccc(-n3ccnc3)c2)CC1`, the inhibition in assay [1] was 8.02%; in assay [2], 7.03%; in assay [3], 9.81%.
The like results for `CCCc1cc(N2CCC(N(CC)CC)C2)nc(Nc2ccc(OC)cc2)n1` (configuration not stated) were, in that order, 3.16%, 3.72% and 1.91%.
The like results for `O=C(NCc1ccc(Cl)cc1)c1ccc(C(=O)NCC2CCCN2CC2CCCCC2)cc1` (configuration not stated) were, in that order, 2.97%, 1.54% and 1.14%.
As to `CC(C)(C)COc1ccc2c(N)n[nH]c2c1`, the figures for the inhibition in assay [1], in assay [2] and in assay [3] were -1.62%, -1.52% and -0.66%, respectively.
The corresponding values for `O=C(Nc1ccc(C(F)(F)F)cc1)c1ccc(NCCCN2CCCCCC2)c([N+](=O)[O-])c1` are 5.54%, 6.55% and 6.28%.
Take `O=C(NCCN1CCCC1)c1cccc(-c2ccc(-c3nc4cc(F)ccc4[nH]3)cc2)c1`: the inhibition was -0.09% in assay [1], -0.39% in assay [2] and -1.28% in assay [3].
As to `Cc1cc(=O)c2cc(Oc3cccc(OC(F)(F)F)c3)ccc2[nH]1`, the inhibition in assay [1] came to 1.1%; in assay [2], 2.75%; in assay [3], 4.49%.
The corresponding values for `Cn1cnc(CCNC(=O)c2cccc(-c3csc(-c4nc5ccccc5[nH]4)c3)c2)c1` are -1.62%, -0.39% and -0.89%.
The corresponding values for `NC(=O)c1cccc(Nc2nccc(Nc3ccc(Oc4cccc(Cl)c4)c(Cl)c3)n2)c1` are 10.6%, 9.87% and 7.71%.
With `CCn1c(-c2nonc2N)nc2c(-c3cccc(Cl)c3)ncc(OCCCNCCc3c[nH]cn3)c21`, the inhibition in assay [1] came out at 4.7%; in assay [2], 4.78%; in assay [3], 3.45%.
The corresponding values for `CCN(C(=O)NC)C1c2cc(C#N)ccc2OC(C)(C)C1O` (configuration not stated) are 2.85%, 1.33% and 1.87%.
`c1ccc(CN2CCN(CCCCNc3c4ccccc4nc4ccccc34)CC2)cc1`: the inhibition was found to be 31.7% in assay [1], 37.9% in assay [2] and 19.4% in assay [3].
Take `Oc1ccc2ccccc2c1C=NNc1nc(=Nc2ccccc2)[nH]c(=Nc2ccccc2)[nH]1`: the values for the inhibition in assay [1], in assay [2] and in assay [3] were 3.37%, 3.44% and 2.92%, respectively.
Take `N#Cc1ccc(-c2ccc(C(=O)NCCCCN3CCC(c4ccc5c(c4OCC(N)=O)CCCC5)CC3)nc2)cc1`: the inhibition came to 3.35% in assay [1], 0.86% in assay [2] and 2.97% in assay [3].
`CC(C)CCN(Cc1cncn1Cc1cccc(Cl)c1)C(=O)c1cncc(-c2ccccc2)c1`: the inhibition was 5.13% in assay [1], 6% in assay [2] and 5.78% in assay [3].
The corresponding values for `O=C(Nc1ccccc1)N(Cc1ccc(-c2cccc(CNCc3ccc4c(c3)OCO4)c2)cc1)C1CCN(Cc2ccccc2)CC1` are -0.01%, 0.92% and 2.9%.
As for `COc1ccc2nc3cc(Cl)ccc3c(NCCCCCCNc3c4ccc(Cl)cc4nc4ccc(OC)cc34)c2c1`, the inhibition in assay [1] was found to be 10.3%; in assay [2] it was 11.2%; in assay [3] it was 9.4%.
The corresponding values for `c1ccc(C23NC(=Nc4nc5ccccc5[nH]4)NC2(c2ccccc2)NC(=Nc2nc4ccccc4[nH]2)N3)cc1` (configuration not stated) are 3.64%, 3.18% and 5.58%.
The corresponding values for `CCN(C)CCCn1c(N(C)C)nc2cc(-n3cnc4cc(-c5ccc(Cl)cc5)sc4c3=O)ccc21` are 8.73%, 10.9% and 3.62%.
The like results for `COc1ccc(NC(=O)c2ccc3cc4ccccc4cc3c2)cc1N1CCN(C)CC1` were, in that order, 0.49%, -0.55% and 0.74%.
Turning to `CCN(CC)CCCCOc1ccc2c(c1)C(=O)c1cc(OCCCCN(CC)CC)ccc1-2`, the inhibition in assay [1] was 10.2%; in assay [2] it was 4.61%; in assay [3], 0.2%.
Regarding `CC(C)(CNC(=O)C1CCN(CCOCc2ccccc2)CC1)c1nc(-c2ccc(Cl)c(O)c2)c(-c2ccncc2)[nH]1`, the values for the inhibition in assay [1], in assay [2] and in assay [3] were 1.22%, 0.65% and 2.74%, respectively.
As for `Nc1nc(N)c2c3c(ccc2n1)NCCC3`, the inhibition in assay [1] was -0.04%; in assay [2], 0.47%; in assay [3] it was -0.59%.
Turning to `CC(=O)Nc1cccc(C(=O)Nc2cccc(-c3ccc(-c4nc5cc(F)ccc5[nH]4)cc3)c2)c1`, the results for the inhibition in assay [1], in assay [2] and in assay [3] were 2.1%, 2.11% and 1.46%, respectively.
For `CCCNC(=O)Nc1cc2cc(-c3cccc(CN4CCCCC4)c3)ccc2n2c(C)nnc12`, the inhibition in assay [1] was found to be 0.33%; in assay [2] it was 1.3%; in assay [3], 0.91%.
In the case of `O=C(N[C@@H](Cc1ccccc1)C(=O)NC1CCCc2ccccc21)c1ccc(O)c(-c2ccc(Cl)c(Cl)c2)c1` (some centres not stated), the inhibition in assay [1] was 0.59%; in assay [2], 0.41%; in assay [3], -0.1%.
The like results for `CC(=O)Nc1ccc(Cl)c(Cl)c1` were, in that order, -0.84%, 0.05% and -0.72%.
